Seven compounds from PubChem BioAssay (NCI) can be followed below.

Some test systems named below: SR leukemia; RPMI-8226 leukemia; OVCAR-8 ovarian; OVCAR-5 ovarian; OVCAR-4 ovarian; SK-OV-3 ovarian; IGROV1 ovarian; OVCAR-3 ovarian; HS 578T breast; NCI/ADR-RES ovarian; T-47D breast; BT-549 breast; MDA-MB-435 melanoma; SW-620 colon; MCF7 breast; HCT-116 colon; HCC-2998 colon; KM12 colon; MDA-MB-468 breast.
Assay in all cases: NCI-60 one-dose screen, 48 h (100 = growth as untreated, 0 = no growth, -100 = all killed)
Common to all, as to settings: 10 µM unless noted

“And” between values parts separate entries of the source, which are not always exact repeats. Equal values may be shown once. This is part of a sample that, as a whole, favours compounds with a hit. Of some 83,000 tested, about 20% had one in any assay.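 Note: values are percent growth. 100 is the growth of untreated cells, values between 100 and 0 indicate rising inhibition; between -100 and 0 indicates cell death.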 The source made the active and inactive calls. How the source made its calls: active means growth percent below 10; inactive means the rest.

Regarding `O=c1[nH]c2ccccc2cc1COc1ccc(Nc2nccc(-c3ccc(Cl)cc3)n2)cc1`, the growth with SR leukemia is 103% (inactive); with RPMI-8226 leukemia, 108% (inactive); with OVCAR-8 ovarian it was 102% (inactive); in the assay with OVCAR-5 ovarian, 106% (inactive); with OVCAR-4 ovarian it was 95.6% (inactive); in the assay with SK-OV-3 ovarian, 94.5% (inactive). In addition, the growth in the assay on IGROV1 ovarian was 102% (inactive); in the assay with OVCAR-3 ovarian, 138% (inactive); in the assay on HS 578T breast it was 85.7% (inactive); with NCI/ADR-RES ovarian, 101% (inactive); in the assay on T-47D breast, 92.2% (inactive); in the assay on BT-549 breast, 99.3% (inactive). Also, the growth in the assay on MDA-MB-435 melanoma is 102% (inactive); with SW-620 colon, 105% (inactive); in the assay on MCF7 breast it was 91.3% (inactive); in the assay with HCT-116 colon it was 96.4% (inactive); in the assay with HCC-2998 colon, 116% (inactive); in the assay with KM12 colon it was 99.3% (inactive).
Consider `C[C@H]1[C@@H](CC(=O)N[C@@H](Cc2coc3ccccc23)B(O)O)O[C@@H]2OC3(C)CC[C@H]4[C@H](C)CC[C@@H]1[C@@]24O3`, for which the growth in the assay on SR leukemia was 29.6% (inactive); in the assay on RPMI-8226 leukemia, -4.75% (active); with OVCAR-8 ovarian, 47.1% (inactive); with OVCAR-5 ovarian, -26.1% (active); in the assay on OVCAR-4 ovarian, 33% (inactive); in the assay with SK-OV-3 ovarian, 58.8% (inactive). The growth in the assay with IGROV1 ovarian was 9.89% (active); in the assay on OVCAR-3 ovarian, 3.84% (active); in the assay with HS 578T breast, -0.841% (active); in the assay with NCI/ADR-RES ovarian, 19.5% (inactive); in the assay on T-47D breast, 27.1% (inactive); with BT-549 breast, -72.8% (active). Further, the growth with MDA-MB-435 melanoma was -75.8% (active); in the assay on SW-620 colon, 3.32% (active); with MCF7 breast, 24.4% (inactive); with HCT-116 colon it was -56.6% (active); with HCC-2998 colon, -83.1% (active); in the assay on KM12 colon it was 0.198% (active).
As to `O=C1CCC(N2C(=O)c3cccc(NCCOCCOCCOCCC(=O)NCCCC(=O)NC(c4ccc5c(c4)OCO5)c4cc(Cl)c5cccnc5c4O)c3C2=O)C(=O)C1` (configuration not stated), the growth with SR leukemia was 5.36% (active); in the assay on RPMI-8226 leukemia, 16.1% (inactive); in the assay with OVCAR-8 ovarian it was 32.7% (inactive); in the assay with OVCAR-5 ovarian, 63.8% (inactive); in the assay with OVCAR-4 ovarian, 60.2% (inactive); in the assay with SK-OV-3 ovarian it was 51.1% (inactive). In addition, the growth with IGROV1 ovarian is 15.8% (inactive); in the assay with OVCAR-3 ovarian it was 10.9% (inactive); with HS 578T breast it was 64.6% (inactive); in the assay with NCI/ADR-RES ovarian it was 92.4% (inactive); with T-47D breast, 16% (inactive); in the assay on BT-549 breast it was 11.3% (inactive). Also, the growth was 47.4% (inactive) with MDA-MB-435 melanoma; 39% (inactive) with SW-620 colon; 10.9% (inactive) in the assay with MCF7 breast; 28.3% (inactive) in the assay on HCT-116 colon; 30% (inactive) in the assay with HCC-2998 colon; 13.4% (inactive) with KM12 colon.
Turning to `CC[C@]12C=CCN3CC[C@]4(C(=C(C(=O)OC)C1)Nc1cc(OC)c([C@@H]5[C@H]6O[C@H]6[C@@]6(CC)CC(C(=O)OC)=C7Nc8cc(O)ccc8[C@@]78CCN5[C@@H]68)cc14)[C@@H]32`, the growth with SR leukemia was -30.7% (active); in the assay on RPMI-8226 leukemia, -5.84% (active); in the assay on OVCAR-8 ovarian, 27.6% (inactive); with OVCAR-5 ovarian, -66.7% (active); in the assay on OVCAR-4 ovarian, 14.6% (inactive); with SK-OV-3 ovarian, 40.2% (inactive). Besides, the growth in the assay with IGROV1 ovarian is 1.62% (active); with OVCAR-3 ovarian, -9.2% (active); in the assay with HS 578T breast, 23.7% (inactive); in the assay on NCI/ADR-RES ovarian it was 6.92% (active); in the assay with T-47D breast, 2.37% (active); in the assay with BT-549 breast, -29% (active). Moreover, the growth was -53.9% (active) in the assay with MDA-MB-435 melanoma; 1.97% (active) in the assay on SW-620 colon; -25.7% (active) in the assay with MCF7 breast; -72.3% (active) in the assay with HCT-116 colon; -76.3% (active) in the assay on HCC-2998 colon; 0.303% (active) in the assay on KM12 colon.
For the compound `CS(=O)(=O)Nc1cccc(-n2c(COc3ccc(OC(F)(F)F)cc3)nc3ccccc32)c1`, the growth in the assay on SR leukemia is 68.3% (inactive) and 83.2% (inactive); in the assay on RPMI-8226 leukemia, 76.7% (inactive) and 98.1% (inactive); in the assay on OVCAR-8 ovarian it was 93.1% (inactive) and 110% (inactive); in the assay with OVCAR-5 ovarian, 124% (inactive); in the assay on OVCAR-4 ovarian it was 84.9% (inactive) and 104% (inactive); with SK-OV-3 ovarian, 76% (inactive) and 95.4% (inactive). For the same compound, the growth with IGROV1 ovarian was 56.4% (inactive) and 111% (inactive); in the assay on OVCAR-3 ovarian, 107% (inactive) and 112% (inactive); with HS 578T breast, 47.9% (inactive) and 101% (inactive); in the assay with NCI/ADR-RES ovarian it was 88.2% (inactive) and 107% (inactive); in the assay on T-47D breast it was 62.2% (inactive) and 85% (inactive); in the assay on BT-549 breast, 98% (inactive) and 96.5% (inactive). The growth with MDA-MB-435 melanoma was 102% (inactive) and 103% (inactive); in the assay on SW-620 colon it was 97.3% (inactive) and 108% (inactive); in the assay on MCF7 breast it was 65.6% (inactive) and 102% (inactive); in the assay on HCT-116 colon, 85.9% (inactive) and 104% (inactive); with HCC-2998 colon, 114% (inactive) and 113% (inactive); with KM12 colon, 91.9% (inactive) and 101% (inactive).
Consider `O=C(CCl)Nc1ccc(C(=O)/C=C/c2cc3ccccc3nc2Cl)cc1`, for which the growth with SR leukemia was -69.5% (active) and 25.5% (inactive); in the assay with RPMI-8226 leukemia, -36.6% (active) and 40.5% (inactive); in the assay on OVCAR-8 ovarian it was 14.6% (inactive) and 48.6% (inactive); in the assay with OVCAR-5 ovarian it was -61.1% (active) and 55.9% (inactive); in the assay with OVCAR-4 ovarian it was -59.6% (active) and 54.7% (inactive); in the assay with SK-OV-3 ovarian, 70.5% (inactive) and 66.7% (inactive). Besides, the growth with IGROV1 ovarian is -84.1% (active) and 39.2% (inactive); in the assay with OVCAR-3 ovarian, -59.5% (active) and 42.4% (inactive); in the assay with HS 578T breast, 42.1% (inactive) and 53.7% (inactive); in the assay with NCI/ADR-RES ovarian, -26.4% (active) and 4.54% (active); in the assay on T-47D breast it was -46.9% (active) and 51.1% (inactive); in the assay with BT-549 breast, -82.4% (active) and 45.6% (inactive). In addition, the growth was -54.9% (active) and 52.1% (inactive) in the assay on MDA-MB-435 melanoma; -78.3% (active) and 48.9% (inactive) with SW-620 colon; -57.1% (active) and 24.9% (inactive) with MCF7 breast; 8.67% (active) and 39.7% (inactive) with HCT-116 colon; -93.4% (active) and 51.1% (inactive) in the assay on HCC-2998 colon; -68.6% (active) and 22.5% (inactive) in the assay on KM12 colon. For the same compound, the growth in the assay on MDA-MB-468 breast was -82.5% (active) and 54.9% (inactive).
Consider `O=C(Nc1ccc(-c2ccc3c(c2)NC(=O)/C3=C\c2ccc[nH]2)cc1)Nc1cccc(Cl)c1`, for which the growth in the assay on SR leukemia is 6.39% (active); with RPMI-8226 leukemia, 18.2% (inactive); with OVCAR-8 ovarian, -34.5% (active); with OVCAR-5 ovarian, -68.3% (active); with OVCAR-4 ovarian, 6.87% (active); with SK-OV-3 ovarian, 3.23% (active). In addition, the growth is -62.2% (active) with IGROV1 ovarian; 2.44% (active) in the assay on OVCAR-3 ovarian; 21.9% (inactive) in the assay with HS 578T breast; -37.9% (active) in the assay with NCI/ADR-RES ovarian; -1.23% (active) in the assay on T-47D breast; -1.48% (active) in the assay on BT-549 breast. The growth is 10.1% (inactive) in the assay with MDA-MB-435 melanoma; 13.9% (inactive) in the assay with SW-620 colon; -9.34% (active) in the assay on MCF7 breast; 2.08% (active) in the assay on HCT-116 colon; -24.2% (active) in the assay on HCC-2998 colon; -22.3% (active) in the assay on KM12 colon.
